Among the test systems are RPMI-8226 leukemia; OVCAR-8 ovarian; OVCAR-5 ovarian; OVCAR-4 ovarian; SK-OV-3 ovarian; IGROV1 ovarian; OVCAR-3 ovarian; NCI/ADR-RES ovarian; T-47D breast; BT-549 breast; MDA-MB-435 melanoma; SW-620 colon; MCF7 breast; HCT-116 colon; HCC-2998 colon; KM12 colon; HS 578T breast.
Test in all cases: NCI-60 one-dose screen, 48 h (100 = growth as untreated, 0 = no growth, -100 = all killed)
Holding throughout (conditions): 10 µM unless noted

This note sets out measurements from PubChem BioAssay (NCI).

The structures appear in SMILES notation. The panel holds about 83,000 compounds, 20% with a hit somewhere; the sample as a whole holds those more often.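 Single-concentration screen, 48 h exposure, 96-well plates. Endpoint: percent growth. Below 10 = active.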 Values without a mark were called inactive. Calls of active or inactive are those of the source.

On to `COc1ccc2c(c1)C(=O)c1c-2c(=O)n(CCCCCCC(=O)NO)c2ccccc12`, for which the growth was -2.83% (active) in the assay with RPMI-8226 leukemia; 7.33% (active) in the assay on OVCAR-8 ovarian; -4.52% (active) in the assay on OVCAR-5 ovarian; 4.23% (active) in the assay on OVCAR-4 ovarian; -3.32% (active) with SK-OV-3 ovarian; -34.9% (active) in the assay with IGROV1 ovarian. Further, the growth was -19.6% (active) in the assay with OVCAR-3 ovarian; -14.1% (active) in the assay on NCI/ADR-RES ovarian; -11.8% (active) in the assay on T-47D breast; 23.4% in the assay with BT-549 breast; -14.1% (active) in the assay with MDA-MB-435 melanoma; -27.4% (active) in the assay on SW-620 colon. The growth in the assay with MCF7 breast was 5.92% (active); in the assay with HCT-116 colon it was -55.8% (active); with HCC-2998 colon, -39.6% (active); in the assay with KM12 colon it was 10.9%.
As for `C[n+]1c2ccccc2c(Nc2ccc(N3CCCCC3)cc2)c2[nH]c3ccccc3c21`, the growth is -72.4% (active) in the assay on RPMI-8226 leukemia; -87.4% (active) with OVCAR-8 ovarian; -86.2% (active) with OVCAR-5 ovarian; -35.3% (active) in the assay with OVCAR-4 ovarian; -75.8% (active) in the assay with SK-OV-3 ovarian; -97% (active) with IGROV1 ovarian. The growth in the assay on OVCAR-3 ovarian is -95.7% (active); in the assay on HS 578T breast it was -69.5% (active); in the assay on NCI/ADR-RES ovarian, -61.8% (active); in the assay on T-47D breast, -55.7% (active); in the assay on MDA-MB-435 melanoma it was -96.4% (active); with SW-620 colon, -90.8% (active). Besides, the growth with MCF7 breast was -74.6% (active); in the assay on HCT-116 colon, -98.7% (active); with KM12 colon, -96.5% (active).
Turning to `COc1ccc(/C=C/C(=O)Nc2cccnc2Nc2ccc(F)cc2)cc1`, the growth in the assay with RPMI-8226 leukemia is 88.6%; in the assay with OVCAR-8 ovarian it was 92.7%; in the assay with OVCAR-5 ovarian, 104%; in the assay with OVCAR-4 ovarian, 91.1%; in the assay with SK-OV-3 ovarian, 101%; with IGROV1 ovarian, 117%. The growth with OVCAR-3 ovarian was 112%; in the assay on NCI/ADR-RES ovarian, 93.1%; with T-47D breast, 87.7%; with BT-549 breast it was 89.3%; with MDA-MB-435 melanoma it was 94.4%; in the assay with SW-620 colon, 106%. The growth with MCF7 breast was 88.3%; in the assay on HCT-116 colon, 91.3%; with HCC-2998 colon, 106%; in the assay on KM12 colon, 107%.
For the compound `COc1cc(C2NC(c3ccc(Cl)cc3)C(C)C(=NC(=O)c3cnccn3)C2C)cc(OC)c1OC` (configuration not stated), the growth with RPMI-8226 leukemia is 79.4%; in the assay on OVCAR-8 ovarian it was 103%; in the assay on OVCAR-5 ovarian it was 94.5%; with OVCAR-4 ovarian, 93%; with SK-OV-3 ovarian, 108%; in the assay on IGROV1 ovarian, 91.6%. Besides, the growth was 107% with OVCAR-3 ovarian; 101% in the assay with NCI/ADR-RES ovarian; 88% with T-47D breast; 102% with BT-549 breast; 108% with MDA-MB-435 melanoma; 114% in the assay on SW-620 colon. For the same compound, the growth in the assay with MCF7 breast was 93.1%; with HCT-116 colon, 78.9%; in the assay on HCC-2998 colon it was 129%; in the assay on KM12 colon, 90.7%.
For `Cc1cc2c(cc1C)Nc1sc(NC(=O)CN3CCN(C)CC3)nc1C(=O)N2`, the growth was 105% with RPMI-8226 leukemia; 103% with OVCAR-8 ovarian; 105% with OVCAR-5 ovarian; 108% in the assay on OVCAR-4 ovarian; 99.6% in the assay on SK-OV-3 ovarian; 112% with IGROV1 ovarian. Besides, the growth in the assay with OVCAR-3 ovarian is 112%; in the assay on NCI/ADR-RES ovarian, 103%; with T-47D breast, 94.1%; in the assay with BT-549 breast it was 109%; in the assay on MDA-MB-435 melanoma, 111%; in the assay on SW-620 colon, 116%. Also, the growth is 97.5% in the assay with MCF7 breast, 101% with HCT-116 colon, 101% in the assay with HCC-2998 colon and 102% with KM12 colon.
Turning to `COc1ccc(-n2nc3c(c2-c2ccc(OC)c(OC)c2)-c2oncc2CC3)cc1`, the growth in the assay with RPMI-8226 leukemia was 56.7%; in the assay with OVCAR-8 ovarian, 84.7%; in the assay on OVCAR-5 ovarian it was 99.5%; with OVCAR-4 ovarian, 86.1%; in the assay with SK-OV-3 ovarian, 106%; with IGROV1 ovarian, 99.1%. Further, the growth in the assay with OVCAR-3 ovarian was 76.4%; in the assay on NCI/ADR-RES ovarian it was 80.6%; in the assay on T-47D breast, 71%; in the assay on BT-549 breast it was 77.5%; in the assay with MDA-MB-435 melanoma, 78.6%; with SW-620 colon it was 99%. Also, the growth in the assay with MCF7 breast is 80.8%; with HCT-116 colon, 87.9%; in the assay on HCC-2998 colon, 104%; in the assay on KM12 colon, 77.7%.
As to `Cc1cc2cn3c4cccnc4[nH]c(=O)c3c2cc1C`, the growth was -5.48% (active) in the assay with RPMI-8226 leukemia; -46.1% (active) in the assay on OVCAR-8 ovarian; 92.9% in the assay with OVCAR-5 ovarian; 47.9% with OVCAR-4 ovarian; 81% with SK-OV-3 ovarian; 65% in the assay on IGROV1 ovarian. For the same compound, the growth in the assay on OVCAR-3 ovarian was 29.5%; in the assay on NCI/ADR-RES ovarian, 9.65% (active); with T-47D breast it was -21.3% (active); with BT-549 breast it was 73.2%; in the assay on MDA-MB-435 melanoma, -20.7% (active); with SW-620 colon, -29.5% (active). The growth is -36.9% (active) in the assay on MCF7 breast, -85.3% (active) with HCT-116 colon, 60% with HCC-2998 colon and 13.1% in the assay with KM12 colon.
Turning to `CCN(CC)CCOc1ccccc1-n1c(C)ccc1-c1ccccc1`, the growth in the assay with RPMI-8226 leukemia is 63.2%; with OVCAR-8 ovarian, 97.5%; in the assay on OVCAR-5 ovarian, 101%; with OVCAR-4 ovarian, 106%; in the assay on SK-OV-3 ovarian it was 99.5%; in the assay with IGROV1 ovarian, 71.4%. The growth was 78.9% in the assay on OVCAR-3 ovarian; 82.5% in the assay with HS 578T breast; 85.4% with NCI/ADR-RES ovarian; 91.9% in the assay with T-47D breast; 42.1% with MDA-MB-435 melanoma; 36.7% in the assay on SW-620 colon. The growth with MCF7 breast is 98.3%; in the assay on HCC-2998 colon, 24.2%.
In the case of `N#Cc1c(N)[nH]c(S)c1C#N`, the growth in the assay on RPMI-8226 leukemia was 107%; with OVCAR-8 ovarian it was 101%; in the assay on OVCAR-5 ovarian it was 99.7%; in the assay with OVCAR-4 ovarian, 109%; in the assay on SK-OV-3 ovarian, 100%; in the assay on IGROV1 ovarian, 107%. In addition, the growth in the assay with OVCAR-3 ovarian is 120%; in the assay on NCI/ADR-RES ovarian, 116%; in the assay on T-47D breast, 89.3%; in the assay with BT-549 breast, 99.4%; in the assay with MDA-MB-435 melanoma, 98.4%; in the assay with SW-620 colon, 107%. Moreover, the growth in the assay with MCF7 breast is 92.1%; in the assay with HCT-116 colon, 97.9%; with HCC-2998 colon it was 95.6%; in the assay with KM12 colon, 116%.
`Cn1cc(-c2nc(-c3c[nH]c4ncc(F)cc34)cs2)c2cccnc21`: the growth in the assay on RPMI-8226 leukemia was 100%; in the assay with OVCAR-8 ovarian, 105%; in the assay on OVCAR-5 ovarian, 93.4%; with OVCAR-4 ovarian it was 82.2%; with SK-OV-3 ovarian, 109%; in the assay on IGROV1 ovarian, 108%. Also, the growth in the assay on OVCAR-3 ovarian is 117%; with NCI/ADR-RES ovarian it was 100%; with T-47D breast, 59.9%; in the assay on BT-549 breast it was 108%; in the assay with MDA-MB-435 melanoma, 98.2%; in the assay on SW-620 colon it was 104%. For the same compound, the growth in the assay on MCF7 breast is 77.9%; in the assay on HCT-116 colon, 101%; in the assay with HCC-2998 colon, 81.6%; with KM12 colon, 99.3%.
